# Compounds without any hit were thinned out: in the full panel of roughly 83,000, 20% have a hit.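 Testing used 96-well plates and a 48-hour single-concentration exposure. Example: -40 means 40% of the starting cells died.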 Activity calls are given as the source filed them. Rule for the calls: active = growth percent below 10; inactive = the rest.
# System: UO-31 renal
# Test: NCI-60 one-dose screen, 48 h (100 = growth as untreated, 0 = no growth, -100 = all killed)
# Conditions: 10 µM unless noted
row,Structure (SMILES),growth
1,Cn1c2ccccc2c2c(OC(=O)c3ccccc3)c3c(nc21)-c1ccccc1C3,79.9% (inactive)
2,COc1cc(C(C)c2ccc3c(ccn3C)c2)cc(OC)c1OC (configuration not stated),35.2% (inactive)
3,CC(=O)OCC1SC(OC(C)=O)C(NC(=O)/C=C/CCl)C(OC(C)=O)C1OC(C)=O (configuration not stated),102% (inactive)
4,C[C@H]1[C@H](C)CC[C@]2(C(=O)OCCCC[P+](c3ccccc3)(c3ccccc3)c3ccccc3)CC[C@]3(C)C(=CC[C@@H]4[C@@]5(C)CC[C@H](OC(=O)C(Cl)Cl)C(C)(C)[C@@H]5CC[C@]43C)[C@H]12,-93.9% (active)
5,O=C1C(=O)c2c(nc3ccc(C(F)(F)F)cn23)-c2ccccc21,-97.5% (active)
6,COc1ccc2[nH]c(-c3ccccc3)c(C=C(C#N)C#N)c2c1,53.1% (inactive)
7,NC(=N\N=C\c1ccccc1O)/C(N)=N/N=C/c1ccccc1O,70.2% (inactive)
8,Cc1ccc(-c2nc(C#N)c(S(=O)(=O)N(C)CCO)o2)cc1,78.4% (inactive)
9,CC[C@H](Nc1ncnc2nc[nH]c12)c1nc2cccc(CC(=O)c3ccc(C(=O)NO)cc3)c2c(=O)n1-c1ccccc1,87.4% (inactive)
10,NC(=O)c1ccc2nc3c(n2c1)C(=O)C(=O)c1ccccc1-3,-99.7% (active)
11,COc1cccc(C(=O)OCCn2nc3c4c(cccc42)C(=O)c2ccccc2-3)c1O,62.6% (inactive)
12,COc1ccc(C(C)c2cc(OC)c(OC)c(OC)c2)cc1 (configuration not stated),47.3% (inactive)
13,C#C[C@@]1(O)[C@@H](CO)O[C@@H](n2ccc3c(N)ncnc32)[C@@H]1O,-14.7% (active)
14,COc1cc(NC(=O)COc2cc(C)nc3ccc(OC)cc23)cc(OC)c1,69.8% (inactive)
15,CN1CCN(C(=O)[C@@]2(C)CC[C@]3(C)CC[C@]4(C)C(=CC[C@@H]5[C@@]6(C)CC[C@H](OC(=O)c7cccnc7)C(C)(C)[C@@H]6CC[C@]54C)[C@@H]3C2)CC1,74.1% (inactive)
16,NS(=O)(=O)c1ccc(N2Cc3cc(Cl)ccc3OC3=C2C(=O)N(CC2CCCCC2)C3=O)cc1,-84% (active)
17,CCCCc1nc(Cl)c(C2CC(c3ccc(Cl)cc3)=NN2c2cc(Cl)cc(Cl)c2)[nH]1 (configuration not stated),52.7% (inactive)
18,C[C@H]1[C@H](C)CC[C@]2(C(=O)OCCOCCOCC[P+](c3ccccc3)(c3ccccc3)c3ccccc3)CC[C@]3(C)C(=CC[C@@H]4[C@@]5(C)CC[C@H](OC(=O)C(Cl)Cl)C(C)(C)[C@@H]5CC[C@]43C)[C@H]12,3.95% (active)
19,C=C(C)[C@@H]1CC[C@]2(C(=O)N3CCN(C)CC3)CC[C@]3(C)[C@H](CC[C@@H]4[C@@]5(C)C/C(=C/c6ccco6)C(=O)C(C)(C)[C@@H]5CC[C@]43C)[C@@H]12,60.5% (inactive)
20,Clc1ccc2c(NCCCNC3CCCCC3)ccnc2c1,83% (inactive)
21,CCSc1nc(Cl)c(C#N)c(-c2ccc(F)cc2)n1,85.8% (inactive)
22,COc1cc2c(cc1OCCCOc1cc3c(cc1OC)C(=O)N1CC(F)(F)C[C@H]1C=N3)N=C[C@@H]1CC(F)(F)CN1C2=O,30% (inactive)
23,CN1CCN(CC#CCOC(=O)CNC(=O)[C@]23CCC(C)(C)C[C@H]2C2=CC[C@@H]4[C@@]5(C)CC[C@H](O)C(C)(C)[C@@H]5CC[C@@]4(C)[C@]2(C)CC3)CC1,63% (inactive)
24,COc1cc(C(=O)N2CCN(c3ccccc3OC)CC2)c(NC(=O)c2cnccn2)cc1OCc1ccccc1,39% (inactive)
25,C(=C\c1cn(-c2ccccc2)nc1-c1ccccc1)/c1nnc(-c2c[nH]c3ccccc23)o1,73.2% (inactive)
26,Nc1c(C(=O)Nc2ccccn2)sc2nc3c(cc12)C(=O)CCC3,59.3% (inactive)
27,C=C1C(=O)O[C@H]2[C@H]1CC/C(COC(=O)CCCCCCC(=O)OC/C1=C/CC[C@@]3(C)O[C@H]3[C@H]3OC(=O)C(=C)[C@@H]3CC1)=C\CC[C@@]1(C)O[C@@H]21,-21.8% (active)
28,O=C(Nc1ccc2ncnc(Nc3ccc(F)c(Cl)c3)c2c1)c1ccccc1,63.3% (inactive)
29,O=C(NC[C@H](O)CN1CCc2ccccc2C1)c1cc(NC2COC2)ncn1,78.2% (inactive)

# System: TK-10 renal
# Test: as above
# Conditions: 10 µM unless noted
row,Structure (SMILES),growth
1,COC(=O)c1nc(-c2ccccc2)oc1S(=O)(=O)n1nc(-c2ccccc2)cc1N,114% (inactive)
2,COc1ccc(C(=O)c2cc(OC)c(C)c(OC)c2)cc1OC(=O)CCl,66.5% (inactive)
3,CC(=O)c1cnc(-c2ccccc2)nc1CBr,79% (inactive)
4,O=C1CC23OC4ON=C(Br)C4C2C(O)c2ccccc2N13 (configuration not stated),132% (inactive)
5,COc1ccc(C(=S)c2cc(OC)c(OC)c(OC)c2)cc1OC(=O)CCl,65.2% (inactive)
6,COc1ccc2oc(=O)cc(-c3c(C#N)c(N)n4nc(N)c(C#N)c4c3C#N)c2c1,90.4% (inactive)
7,O=C(Nc1cc(Br)ccn1)c1cc2cc(Nc3nc(-c4ccccc4)nc4ccccc34)ccc2oc1=O,106% (inactive)
8,CC1CCCN(CCCCCOc2ccc3oc4ccc(Cl)cc4c(=O)c3c2)C1 (configuration not stated),92% (inactive)
9,COc1cc(C2=NNC(c3ccc(N(C)C)cc3)C2)cc(OC)c1OC (configuration not stated),59.2% (inactive)
10,Cn1c2ccccc2c2c(OC(=O)c3ccccc3)c3c(nc21)-c1ccccc1C3,124% (inactive)
11,COc1cc(C(C)c2ccc3c(ccn3C)c2)cc(OC)c1OC (configuration not stated),71.3% (inactive)
12,CC(=O)OCC1SC(OC(C)=O)C(NC(=O)/C=C/CCl)C(OC(C)=O)C1OC(C)=O (configuration not stated),93.8% (inactive)
13,C[C@H]1[C@H](C)CC[C@]2(C(=O)OCCCC[P+](c3ccccc3)(c3ccccc3)c3ccccc3)CC[C@]3(C)C(=CC[C@@H]4[C@@]5(C)CC[C@H](OC(=O)C(Cl)Cl)C(C)(C)[C@@H]5CC[C@]43C)[C@H]12,-76.8% (active)
14,O=C1C(=O)c2c(nc3ccc(C(F)(F)F)cn23)-c2ccccc21,-97.3% (active)
15,COc1ccc2[nH]c(-c3ccccc3)c(C=C(C#N)C#N)c2c1,41.5% (inactive)
16,NC(=N\N=C\c1ccccc1O)/C(N)=N/N=C/c1ccccc1O,92.5% (inactive)
17,Cc1ccc(-c2nc(C#N)c(S(=O)(=O)N(C)CCO)o2)cc1,116% (inactive)
18,CC[C@H](Nc1ncnc2nc[nH]c12)c1nc2cccc(CC(=O)c3ccc(C(=O)NO)cc3)c2c(=O)n1-c1ccccc1,88.1% (inactive)
19,NC(=O)c1ccc2nc3c(n2c1)C(=O)C(=O)c1ccccc1-3,-72.9% (active)

row,Structure (SMILES),growth
1,COc1cccc(C(=O)OCCn2nc3c4c(cccc42)C(=O)c2ccccc2-3)c1O,85.5% (inactive)
2,COc1ccc(C(C)c2cc(OC)c(OC)c(OC)c2)cc1 (configuration not stated),67.5% (inactive)
3,C#C[C@@]1(O)[C@@H](CO)O[C@@H](n2ccc3c(N)ncnc32)[C@@H]1O,3.25% (active)
4,COc1cc(NC(=O)COc2cc(C)nc3ccc(OC)cc23)cc(OC)c1,96.5% (inactive)
5,CN1CCN(C(=O)[C@@]2(C)CC[C@]3(C)CC[C@]4(C)C(=CC[C@@H]5[C@@]6(C)CC[C@H](OC(=O)c7cccnc7)C(C)(C)[C@@H]6CC[C@]54C)[C@@H]3C2)CC1,116% (inactive)
6,NS(=O)(=O)c1ccc(N2Cc3cc(Cl)ccc3OC3=C2C(=O)N(CC2CCCCC2)C3=O)cc1,-96.7% (active)
7,CCCCc1nc(Cl)c(C2CC(c3ccc(Cl)cc3)=NN2c2cc(Cl)cc(Cl)c2)[nH]1 (configuration not stated),94.2% (inactive)
8,C[C@H]1[C@H](C)CC[C@]2(C(=O)OCCOCCOCC[P+](c3ccccc3)(c3ccccc3)c3ccccc3)CC[C@]3(C)C(=CC[C@@H]4[C@@]5(C)CC[C@H](OC(=O)C(Cl)Cl)C(C)(C)[C@@H]5CC[C@]43C)[C@H]12,12.7% (inactive)
9,C=C(C)[C@@H]1CC[C@]2(C(=O)N3CCN(C)CC3)CC[C@]3(C)[C@H](CC[C@@H]4[C@@]5(C)C/C(=C/c6ccco6)C(=O)C(C)(C)[C@@H]5CC[C@]43C)[C@@H]12,98.8% (inactive)
10,Clc1ccc2c(NCCCNC3CCCCC3)ccnc2c1,111% (inactive)
11,CCSc1nc(Cl)c(C#N)c(-c2ccc(F)cc2)n1,101% (inactive)
12,COc1cc2c(cc1OCCCOc1cc3c(cc1OC)C(=O)N1CC(F)(F)C[C@H]1C=N3)N=C[C@@H]1CC(F)(F)CN1C2=O,11.3% (inactive)
13,CN1CCN(CC#CCOC(=O)CNC(=O)[C@]23CCC(C)(C)C[C@H]2C2=CC[C@@H]4[C@@]5(C)CC[C@H](O)C(C)(C)[C@@H]5CC[C@@]4(C)[C@]2(C)CC3)CC1,109% (inactive)
14,COc1cc(C(=O)N2CCN(c3ccccc3OC)CC2)c(NC(=O)c2cnccn2)cc1OCc1ccccc1,102% (inactive)
15,C(=C\c1cn(-c2ccccc2)nc1-c1ccccc1)/c1nnc(-c2c[nH]c3ccccc23)o1,22.8% (inactive)
16,Nc1c(C(=O)Nc2ccccn2)sc2nc3c(cc12)C(=O)CCC3,64.2% (inactive)
17,C=C1C(=O)O[C@H]2[C@H]1CC/C(COC(=O)CCCCCCC(=O)OC/C1=C/CC[C@@]3(C)O[C@H]3[C@H]3OC(=O)C(=C)[C@@H]3CC1)=C\CC[C@@]1(C)O[C@@H]21,-5.79% (active)
18,O=C(Nc1ccc2ncnc(Nc3ccc(F)c(Cl)c3)c2c1)c1ccccc1,36.8% (inactive)
19,O=C(NC[C@H](O)CN1CCc2ccccc2C1)c1cc(NC2COC2)ncn1,96.4% (inactive)
